The nature of experiment [1]: AP1 Signaling Pathway (AID 357; active means well fitted curve in either direction with a large enough effect, not every such curve was filed as active;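 further: ME-180 reporter cells stimulated with EGF at its EC50 level; on the % scale 0 is the no-effect control and ±100 the full control effect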). Particulars: ME-180 (cervical carcinoma) AP-1-bla reporter, EGF-induced, beta-lactamase ratio, 5 h; at 7.69 µM (top of the series) unless noted. The method in brief:
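Titration-series screen for positive or negative modulators of EC50 EGF-induced signaling in ME-180 cells carrying an AP-1-driven beta-lactamase reporter. After 5 hours at 37 degrees Celsius, CCF4 460nm/530nm emission ratio gave %Activity; AC50 values derived.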

Experiment [2] has as its target Cytochrome P450 1A2 (Homo sapiens) (UniProt P05177). Description: p450-cyp1a2 (AID 410; calls by dose curve; further: potency means the concentration at half of the fitted maximal effect). The method in brief: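 Read-out is luminescence from luciferin produced by CYP1A2 demethylation of Luciferin-ME (100uM, at Km). Detection reagent stopped the 60 min NADPH-dependent reaction; signals were normalized to 57 uM furafylline.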
Experiment [3] in a line: NFAT Signaling Pathway (AID 444; active means well fitted curve in either direction with a large enough effect, not every such curve was filed as active;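 further: carbachol stimulus at about its EC50 of 1 µM final; on the % scale 0 is the no-effect control and ±100 the full control effect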). Particulars: Jurkat NFAT-bla M1, carbachol, beta-lactamase ratio, 5 h; at 7.69 µM (top of the series) unless noted. A digest of the protocol: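 Read-out: CCF4 FRET ratio (460 nm/530 nm) after 1 h RT dye loading, used for %activity and AC50 from titration series. Cells: Jurkat NFAT-β-lactamase/M1 line, treated with compound plus 1 uM carbachol for 5 h, 37 °C.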

Experiment [4] is described as follows: Stat Signaling Pathway (AID 446; active means well fitted curve in either direction with a large enough effect, not every such curve was filed as active;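 further: ME-180 cervical cancer cells given 40 pM IL-6 alongside compound; SIE-controlled beta-lactamase reporter measured as 460/530 nm FRET emission ratio; on the % scale 0 is the no-effect control and ±100 the full control effect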). A digest of the protocol: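 Compound effects on IL-6-induced STAT reporter activity were measured in ME-180 cells. After overnight culture, cells were co-treated with 40 pM IL-6 for 5 hrs before beta-lactamase substrate loading at room temperature.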
The target in experiment [5] is Glucocorticoid receptor (Homo sapiens) (UniProt P04150). Description: GR-GFP Redistribution (AID 450;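 active means compounds whose dose series gives a full or clear partial fitted curve of increased nuclear translocation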; further: potency means the concentration at half of the fitted maximal effect). Particulars: U2OS GR-GFP nuclear translocation, laser cytometry, 2 h.
The target is the same in experiment [6]. Description: GR-EFC Redistribution (AID 451; calls by dose curve; further: potency means the concentration at half of the fitted maximal effect). Particulars: CHO-K1 GR-EFC translocation, beta-gal luminescence, 2 h. A digest of the protocol: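 Translocation of GR-ED fusion to nuclear EA restores b-gal, read by luminescence after 1 h room-temperature detection. Engineered CHO-K1 biosensor cells, 1,000/well, exposed 2 h at 37 C to titrations up to 46 uM final.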

Experiment [7] addresses Cytochrome P450 2D6 (Homo sapiens) (UniProt P10635). As to the kind of experiment: qHTS Assay for Inhibitors and Substrates of Cytochrome P450 2D6 (AID 891). Further: potency means the concentration at half of the fitted maximal effect; nearly all actives have a fitted effect of over 60% in size. A digest of the protocol: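 Luminescent read-out of luciferin formed by 5 nM human CYP2D6 demethylating 30 uM Luciferin-ME EGE (Km level) over 60 min at room temperature after NADPH regeneration addition. Data normalized to full inhibition by 1.43 uM quinidine.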

Experiment [8] concerns the target Cytochrome P450 2C19 (Homo sapiens) (UniProt P33261). As to the kind of experiment: qHTS Assay for Inhibitors and Substrates of Cytochrome P450 2C19 (AID 899). Further: potency means the concentration at half of the fitted maximal effect; nearly all actives have a fitted effect of over 60% in size. The method in brief: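 Luminescence readout of luciferin formed from 10uM Luciferin-H EGE (KM level) by 5 nM CYP2C19 in 50mM KPO4. 60 min NADPH-driven reaction at 37C after 10 min compound preincubation; data scaled to 57uM ketoconazole inhibition.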
Background: Quantitative high-throughput screening tests each substance at several concentrations.

Experiment [9] deals with Dual specificity protein kinase CLK4 (Homo sapiens) (UniProt Q9HAZ1). Description: qHTS Assay for Inhibitors of CDC-like Kinase 4 (ADP-FP Assay) (AID 1795). Further: nearly all actives have a fitted effect of over 60% in size. Further: potency means the concentration at half of the fitted maximal effect. A digest of the protocol:
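Kinase activity was measured as ADP production using Transcreener orange tracer (4 nM) and ADP antibody (1 ug/mL) fluorescence polarization, with ADP calculated from a calibration curve. The 1 h reaction contained 6.25 nM Clk4, 1 uM ATP and 100 uM RS peptide at pH 7.5 with Mg2+.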

For experiment [10], the target named is Ubiquitin carboxyl-terminal hydrolase 1 (Homo sapiens) (UniProt O94782). As to the kind of experiment: Inhibitors of USP1/UAF1: Pilot qHTS (AID 504865).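 Further: rhodamine fluorescence freed from ubiquitin-rhodamine substrate followed over time; top concentration of the series differs between compounds; on the % scale 0 is the no-effect control and ±100 the full control effect; nearly all actives have a fitted effect of over 35% in size.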 The method in brief: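 Deubiquitinase activity followed as kinetic rhodamine fluorescence release from 150 nM Ub-Rho. 1 nM USP1/UAF1 with compound, after 15 min room-temperature preincubation, in HEPES pH 7.8 buffer containing TCEP, EDTA, BSA and Tween-20.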

The target of experiment [11] is Mitogen-activated protein kinase 10 (Mus musculus) (UniProt Q61831). Description: JNK3 AlphaScreen Assay (AID 530; active means well fitted curve in either direction with a large enough effect, not every such curve was filed as active;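 further: kinase came from lysate of stimulated human HepG2 cells; signal reports phosphorylation of biotinylated GST-cJun 1-79 at Ser73 with 10 µM ATP; on the % scale 0 is the no-effect control and ±100 the full control effect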). A digest of the protocol: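 Kinase buffer: 20 mM Tris-HCl pH 7.6, 10 mM MgCl2, 1 mM DTT, 0.1 mM Na3VO4, 0.01% Tween-20; ATP 10 uM. Substrate biotin-GST-cJun(1-79), enzyme from activated HepG2 lysates. Detection by Ser73 phospho-antibody AlphaScreen.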
On the technique in general: Bead proximity is the source of the signal in Alpha formats.

In experiment [12] the target is Cytochrome P450 3A4 (Homo sapiens) (UniProt P08684). Description: qHTS Assay for Activators of Cytochrome P450 3A4 (AID 885). Further: nearly all actives have a fitted effect of over 65% in size. The method in brief:
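CYP3A4 activity: Luciferin-PPXE O-dealkylation, 25uM substrate, 200mM KPO4, RT throughout. Read-out is luciferase luminescence; higher values reflect activation.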

In experiment [13] the target is Glutathione peroxidase 1 (Homo sapiens) (UniProt P07203). Description: Primary qHTS Assay for Inhibitors of Recombinant Selenoprotein Glutathione Peroxidase 1 (GPX1) (AID 1845191). Further: nearly all actives have a fitted effect of over 65% in size. Further: potency means the concentration at half of the fitted maximal effect. The method in brief: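 NADPH consumption tracked by fluorescence at 340/450 nm between t=0 and t=15 min, room temperature. Final mix: 10 nM GPX1, 100 nM glutathione reductase, 1 mM GSH, 0.5 mM NADPH, 0.5 mM cumene hydroperoxide, 0.01% BSA; 30 min compound–enzyme preincubation.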

For experiment [14], the target named is Phospholipid hydroperoxide glutathione peroxidase GPX4 (Homo sapiens) (UniProt P36969). As to the kind of experiment: Primary qHTS Assay for Inhibitors of Recombinant Selenoprotein Glutathione Peroxidase 4 (GPX4) (AID 1845192). Further: nearly all actives have a fitted effect of over 65% in size. Further: potency means the concentration at half of the fitted maximal effect. A digest of the protocol:
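NADPH consumption followed by fluorescence at 340/450 nm, t=0 and after 15 min at room temperature. Reaction started with cumene hydroperoxide (0.5 mM final) after 30 min compound–GPX4 preincubation; final 200 nM GPX4, 100 nM GR, 1 mM GSH, 0.5 mM NADPH.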

Unmarked numbers belong to inactive results. Inconclusive results are not listed. The source made the active and inactive calls. Unless noted, the call rests on the fitted dose curve; in most records, active means well fitted curve in the direction sought with a large enough effect; inconclusive means small, poorly fitted or top-dose-only effect, or another doubt; inactive means no such curve, though single readings can be large; an effect the other way counts as inactive or inconclusive.

Sequence of Glucocorticoid receptor (Homo sapiens) (P04150 whole entry, looked up, the tested form may be a part): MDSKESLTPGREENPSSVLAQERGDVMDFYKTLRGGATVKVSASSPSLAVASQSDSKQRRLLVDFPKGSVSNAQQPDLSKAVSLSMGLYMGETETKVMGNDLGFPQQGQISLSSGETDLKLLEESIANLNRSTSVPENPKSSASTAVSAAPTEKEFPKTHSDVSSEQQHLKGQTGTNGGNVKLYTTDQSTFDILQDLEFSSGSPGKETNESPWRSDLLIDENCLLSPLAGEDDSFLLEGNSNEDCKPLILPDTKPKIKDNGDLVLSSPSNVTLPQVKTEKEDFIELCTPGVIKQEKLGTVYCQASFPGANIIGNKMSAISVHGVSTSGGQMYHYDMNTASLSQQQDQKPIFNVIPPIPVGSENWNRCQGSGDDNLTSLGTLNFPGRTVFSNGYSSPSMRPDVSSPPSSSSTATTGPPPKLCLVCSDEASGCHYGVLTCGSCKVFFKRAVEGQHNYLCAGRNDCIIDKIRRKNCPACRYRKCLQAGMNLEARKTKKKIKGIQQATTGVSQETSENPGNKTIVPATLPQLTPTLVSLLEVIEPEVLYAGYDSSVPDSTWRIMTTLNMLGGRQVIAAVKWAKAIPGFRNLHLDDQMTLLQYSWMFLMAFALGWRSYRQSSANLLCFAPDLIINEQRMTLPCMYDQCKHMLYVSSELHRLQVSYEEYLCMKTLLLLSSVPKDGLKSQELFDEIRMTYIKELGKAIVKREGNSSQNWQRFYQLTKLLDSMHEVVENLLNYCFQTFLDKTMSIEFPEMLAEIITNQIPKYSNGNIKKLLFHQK
Sequence of Phospholipid hydroperoxide glutathione peroxidase GPX4 (Homo sapiens) (P36969 whole entry, looked up): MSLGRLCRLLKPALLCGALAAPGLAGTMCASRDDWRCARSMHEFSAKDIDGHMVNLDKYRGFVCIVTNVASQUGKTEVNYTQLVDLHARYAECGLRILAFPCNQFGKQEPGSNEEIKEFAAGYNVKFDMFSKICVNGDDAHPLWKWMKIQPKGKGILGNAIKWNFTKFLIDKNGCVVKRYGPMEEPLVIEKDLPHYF
Sequence of Glutathione peroxidase 1 (Homo sapiens) (P07203 whole entry, looked up): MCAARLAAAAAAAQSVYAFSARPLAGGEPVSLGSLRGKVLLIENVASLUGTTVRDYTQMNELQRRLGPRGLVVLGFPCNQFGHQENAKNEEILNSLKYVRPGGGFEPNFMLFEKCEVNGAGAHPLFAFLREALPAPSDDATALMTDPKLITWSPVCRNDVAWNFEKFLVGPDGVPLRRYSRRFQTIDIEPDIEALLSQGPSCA
Sequence of Dual specificity protein kinase CLK4 (Homo sapiens) (Q9HAZ1 whole entry, looked up): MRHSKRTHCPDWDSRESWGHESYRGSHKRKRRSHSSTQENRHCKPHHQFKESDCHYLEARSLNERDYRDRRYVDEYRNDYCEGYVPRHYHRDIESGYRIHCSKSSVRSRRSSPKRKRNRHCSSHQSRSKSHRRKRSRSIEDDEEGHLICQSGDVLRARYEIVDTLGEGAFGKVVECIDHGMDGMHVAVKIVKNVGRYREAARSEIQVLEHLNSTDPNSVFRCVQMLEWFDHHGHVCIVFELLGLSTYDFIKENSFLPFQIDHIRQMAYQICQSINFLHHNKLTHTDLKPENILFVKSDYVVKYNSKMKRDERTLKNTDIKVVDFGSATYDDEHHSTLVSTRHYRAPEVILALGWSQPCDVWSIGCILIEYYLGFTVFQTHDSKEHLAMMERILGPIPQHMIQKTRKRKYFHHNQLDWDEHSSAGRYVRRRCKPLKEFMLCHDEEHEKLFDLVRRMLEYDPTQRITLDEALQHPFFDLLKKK
Sequence of Cytochrome P450 1A2 (Homo sapiens) (P05177 whole entry, looked up): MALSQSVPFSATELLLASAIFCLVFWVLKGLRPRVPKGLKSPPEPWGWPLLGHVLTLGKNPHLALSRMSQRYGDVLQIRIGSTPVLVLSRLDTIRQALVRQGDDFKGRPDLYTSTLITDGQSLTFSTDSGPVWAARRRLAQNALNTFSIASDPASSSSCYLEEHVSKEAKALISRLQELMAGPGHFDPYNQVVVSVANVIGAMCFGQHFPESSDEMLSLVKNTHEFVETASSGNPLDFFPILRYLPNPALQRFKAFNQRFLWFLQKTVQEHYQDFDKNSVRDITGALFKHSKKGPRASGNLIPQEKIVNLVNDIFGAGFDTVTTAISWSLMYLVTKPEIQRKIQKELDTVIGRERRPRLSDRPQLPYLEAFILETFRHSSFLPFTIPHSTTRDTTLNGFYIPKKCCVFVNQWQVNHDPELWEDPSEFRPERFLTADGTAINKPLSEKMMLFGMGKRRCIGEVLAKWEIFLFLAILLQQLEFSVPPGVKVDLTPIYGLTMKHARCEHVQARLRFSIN
Sequence of Ubiquitin carboxyl-terminal hydrolase 1 (Homo sapiens) (O94782 whole entry, looked up): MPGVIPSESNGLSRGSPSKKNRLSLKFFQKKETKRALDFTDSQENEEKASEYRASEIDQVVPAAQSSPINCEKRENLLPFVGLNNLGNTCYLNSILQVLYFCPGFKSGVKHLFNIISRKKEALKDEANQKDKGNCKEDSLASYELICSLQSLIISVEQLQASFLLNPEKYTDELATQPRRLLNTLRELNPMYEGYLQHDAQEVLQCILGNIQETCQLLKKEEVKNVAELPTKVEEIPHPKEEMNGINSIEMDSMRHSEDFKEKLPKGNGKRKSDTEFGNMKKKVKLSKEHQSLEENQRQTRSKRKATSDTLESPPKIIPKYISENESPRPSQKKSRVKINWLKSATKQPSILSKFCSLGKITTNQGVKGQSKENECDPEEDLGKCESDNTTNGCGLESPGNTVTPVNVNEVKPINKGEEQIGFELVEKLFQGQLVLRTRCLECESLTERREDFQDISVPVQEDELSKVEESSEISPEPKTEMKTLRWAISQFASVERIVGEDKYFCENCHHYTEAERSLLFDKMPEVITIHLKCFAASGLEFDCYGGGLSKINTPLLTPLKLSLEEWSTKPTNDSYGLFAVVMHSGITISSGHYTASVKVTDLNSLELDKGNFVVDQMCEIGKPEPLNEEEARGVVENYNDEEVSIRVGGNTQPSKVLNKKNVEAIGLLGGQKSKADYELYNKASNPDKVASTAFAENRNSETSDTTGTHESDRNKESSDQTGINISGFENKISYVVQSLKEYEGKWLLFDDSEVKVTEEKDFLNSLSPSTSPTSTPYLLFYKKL
Sequence of Cytochrome P450 2C19 (Homo sapiens) (P33261 whole entry, looked up): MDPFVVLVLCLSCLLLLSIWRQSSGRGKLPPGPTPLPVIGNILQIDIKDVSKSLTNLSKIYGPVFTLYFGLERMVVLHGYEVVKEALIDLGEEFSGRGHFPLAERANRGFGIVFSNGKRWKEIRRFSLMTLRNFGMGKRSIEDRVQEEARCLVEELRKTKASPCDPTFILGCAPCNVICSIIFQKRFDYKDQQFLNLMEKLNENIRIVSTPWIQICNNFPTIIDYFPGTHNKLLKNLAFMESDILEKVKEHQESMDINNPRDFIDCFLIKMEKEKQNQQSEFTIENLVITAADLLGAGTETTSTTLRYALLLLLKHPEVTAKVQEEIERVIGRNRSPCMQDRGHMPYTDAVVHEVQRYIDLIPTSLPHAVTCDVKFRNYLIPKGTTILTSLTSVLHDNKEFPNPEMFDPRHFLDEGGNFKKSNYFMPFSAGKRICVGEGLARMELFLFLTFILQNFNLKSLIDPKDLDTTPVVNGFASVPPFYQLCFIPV
Sequence of Cytochrome P450 2D6 (Homo sapiens) (P10635 whole entry, looked up): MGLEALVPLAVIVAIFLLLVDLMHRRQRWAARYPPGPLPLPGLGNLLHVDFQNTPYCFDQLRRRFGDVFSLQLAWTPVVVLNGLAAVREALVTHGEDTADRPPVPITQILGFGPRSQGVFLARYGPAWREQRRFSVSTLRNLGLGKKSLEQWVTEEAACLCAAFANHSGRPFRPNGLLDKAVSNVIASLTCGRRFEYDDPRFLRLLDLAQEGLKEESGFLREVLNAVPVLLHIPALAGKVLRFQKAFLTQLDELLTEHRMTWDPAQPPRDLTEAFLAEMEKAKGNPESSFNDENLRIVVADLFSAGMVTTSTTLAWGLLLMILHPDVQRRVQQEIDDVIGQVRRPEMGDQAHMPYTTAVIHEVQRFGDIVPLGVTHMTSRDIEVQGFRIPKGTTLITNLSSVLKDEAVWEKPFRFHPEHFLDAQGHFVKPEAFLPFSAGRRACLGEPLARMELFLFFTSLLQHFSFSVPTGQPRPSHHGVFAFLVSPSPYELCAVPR
Sequence of Cytochrome P450 3A4 (Homo sapiens) (P08684 whole entry, looked up): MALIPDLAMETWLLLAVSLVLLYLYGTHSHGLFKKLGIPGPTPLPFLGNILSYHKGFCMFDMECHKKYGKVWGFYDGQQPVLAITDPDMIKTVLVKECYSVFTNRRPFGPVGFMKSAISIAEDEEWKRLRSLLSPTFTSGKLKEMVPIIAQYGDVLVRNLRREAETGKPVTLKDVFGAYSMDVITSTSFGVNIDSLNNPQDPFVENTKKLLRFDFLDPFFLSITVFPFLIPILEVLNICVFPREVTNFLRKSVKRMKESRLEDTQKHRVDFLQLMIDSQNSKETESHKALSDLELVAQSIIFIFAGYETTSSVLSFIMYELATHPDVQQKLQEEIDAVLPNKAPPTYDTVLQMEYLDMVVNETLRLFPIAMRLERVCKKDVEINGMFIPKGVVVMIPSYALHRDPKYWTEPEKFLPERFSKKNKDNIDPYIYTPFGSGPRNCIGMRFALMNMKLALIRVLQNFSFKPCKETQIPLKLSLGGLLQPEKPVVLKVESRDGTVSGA

As to `CCNc1ncc2nc(CCc3ccccc3)c(=O)n(C3CC3)c2n1`, the values for the activity change, negative = inhibition in [1] and in experiment [3] were -7.57% and 11.9%, respectively. Further, the Potency was 3.16 µM (active) in experiment [2]; over 9.22 µM in experiment [5]; over 46 µM in experiment [6]; 0.398 µM (active) in experiment [7]; 6.31 µM (active) in [8]. Besides, the compound was called inactive in experiment [4]. In addition, the Potency result in experiment [9] and in [10] was “inactive” in each case.

`c1ccc(Nc2nc(-c3ccoc3)nc3ccccc23)cc1`: the figures for the activity change, negative = inhibition in experiment [1] and in experiment [3] were 0.696% and 2.6%, respectively. Further, the compound was classed as inactive in experiment [4] and in experiment [12]. Besides, the Potency in [5] is over 46 µM; in experiment [6] it was over 46 µM; in experiment [9], 7.94 µM (active). The Potency result in experiment [11] was “inactive”.

For the compound `Cc1c(OCC(F)(F)F)ccnc1C[S@@](=O)c1nc2ccccc2[nH]1`, the figures for the Potency in experiment [13] and in [14] were 10.1 µM (active) and 10 µM (active), respectively.

In the case of `CCCCCCCCCCCCCCCCCCCCCCCCCCCCO`, the figures for the outcome in experiment [13] and in experiment [14] were “inactive [at 0.4 µM]” and “inactive [at 0.409 µM]”, respectively.

Take `CCCCC(=O)O[C@]1(C(=O)COC(C)=O)CC[C@H]2[C@@H]3CCC4=CC(=O)C=C[C@]4(C)[C@H]3[C@@H](O)C[C@@]21C`: the Potency entry in experiment [13] and in [14] was “inactive” each time.

For the compound `CC(C)=C/C(C)=N\Nc1nncc2ccccc12`, the Potency result in experiment [13] and in experiment [14] was “inactive” in each case.

Turning to `CO[C@@H]1C[C@H](O[C@H]2[C@H](C)[C@H](O[C@@H]3O[C@@H](C)C[C@@H](N(C)C)[C@H]3OC(C)=O)[C@H](C)C[C@]3(CO3)C(=O)[C@H](C)[C@H](OC(C)=O)[C@H](C)[C@H](C)OC(=O)[C@@H]2C)O[C@H](C)[C@H]1OC(C)=O`, the Potency entry in experiment [13] and in experiment [14] was “inactive” in each case.

As for `CCOc1cc(C(CS(C)(=O)=O)N2C(=O)c3cccc(NC(C)=O)c3C2=O)ccc1OC` (stereo unspecified), the Potency entry in [13] and in experiment [14] was “inactive” each time.

`CC(C)C[C@H](NC(=O)[C@@H](Cc1c[nH]c2ccccc12)NC(=O)[C@H](Cc1ccc(O)cc1)NC(=O)[C@H](CO)NC(=O)[C@H](Cc1c[nH]c2ccccc12)NC(=O)[C@H](Cc1cnc[nH]1)NC(=O)[C@@H]1CCC(=O)N1)C(=O)N[C@@H](CCCN=C(N)N)C(=O)N1CCC[C@H]1C(=O)NCC(N)=O`: the Potency entry in [13] and in [14] was “inactive” each time.

As for `COc1cc(N)cn[n+]1-c1ccccc1`, the Potency entry in experiment [13] and in experiment [14] was “inactive” in each case.

`CSCCNc1nc(SCCC(F)(F)F)nc2c1ncn2[C@@H]1O[C@H](COP(=O)(O)OP(=O)(O)C(Cl)(Cl)P(=O)(O)O)[C@@H](O)[C@H]1O`: the Potency entry in experiment [13] and in experiment [14] was “inactive” in each case.

Source of the values: PubChem BioAssay (NCATS).
